PubChem BioAssay (Tox21)
Several values for one entry are separate records, joined by “and”; a condition that tells them apart may be missing. Equal entries are not always repeated. Records with an inconclusive call do not appear. A call without a number means that no potency is given here. Activity calls are given as the source filed them. Unless noted, calls follow the shape of the dose curve; as a rule, active = well fitted curve in the direction sought with a large enough effect in the repeat runs; inconclusive = weak or mixed curves; inactive = no such curve, though single readings can be large; an effect the other way counts as inactive or inconclusive.

Key:
[1] = qHTS RealTime-Glo MT Cell Viability Assay in HEK293 cells - 8 hour (AID 1224887); also: top concentration of the series differs between compounds; nearly all actives have a fitted effect of over 50% in size
Method in brief: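 Real-time viability in HEK293: signal arises when living cells convert a prosubstrate for NanoLuc in the medium, so luminescence tracks viable cell number. Compound (23 nL, DMSO) added 5 h post-seeding; kinetic reads at 0–40 h, 37 C.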

[2] = qHTS RealTime-Glo MT Cell Viability Assay in HepG2 cells - 0 hour (AID 1224889); also: nearly all actives have a fitted effect of over 50% in size
Method in brief: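 HepG2 cells were seeded at 600 cells/well together with NanoLuc luciferase and a cell-permeant prosubstrate, preincubated 5 h at 37 C/5% CO2, then pin-dosed with compounds in DMSO. Nonlytic luminescence from viable cells was read at each time point.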

[3] = A CellTox Green Cytotoxicity Assay to monitor cytotoxicity in HepG2 cells - 8 hour (AID 1224890); also: nearly all actives have a fitted effect of over 45% in size
Method in brief: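 Cells and non-lytic dye reagent are dispensed together (600 HepG2 cells/well) and incubated 5 h before DMSO compound transfer. Kinetic fluorescence is then recorded in the same wells during 40 h at 37 C.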

[4] = qHTS assay to identify small molecule antagonists of the estrogen receptor alpha (ER-alpha) signaling pathway using the BG1 cell line in the presence of 0.1 nM 17-beta-estradiol - cell viability counter screen (AID 1259241); also: nearly all actives have a fitted effect of over 40% in size
Method in brief: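 Cells were plated and left 24 hr, compounds in DMSO were pinned in, 17beta-estradiol was added to 0.1 nM final, and after 22 hr CellTiter-Fluor reagent was added for 30 min before fluorescence was read.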

[5] = qHTS assay to identify small molecule antagonists of the androgen receptor (AR) signaling pathway using the MDA cell line in the presence of 0.5 nM R1881 - cell viability counter screen (AID 1259242); also: nearly all actives have a fitted effect of over 45% in size
Method in brief: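 Steps: plate MDA-kb2 cells, rest 5 hr at 37C without CO2; pin in compounds in DMSO; add R1881 to 0.5 nM final; incubate 16 hr; add CellTiter-Fluor, 30 min; read fluorescence.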

[6] = qHTS assay to identify small molecule HDAC inhibitors (AID 1259364);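 also: wild-type HCT-116 cells with endogenous class I/II HDAC activity; top concentration of the series differs between compounds; nearly all actives have a fitted effect of over 45% in size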
Method in brief: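 Cells (HCT-116, wild type) are seeded at 1,500 per well, incubated overnight, treated with compound in DMSO for 2 hr, then developed with HDAC-Glo I/II reagent for 30 min at room temperature.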

[7] = qHTS assay to identify small molecule HDAC inhibitors - cell viability counter screen (AID 1259365); also: series mostly up to about 92 µM; nearly all actives have a fitted effect of over 50% in size
Method in brief: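 Counter screen in wild-type HCT-116 cells: compounds dissolved in DMSO are pin-transferred onto overnight-plated cells and left 2hr at 37C. ATP-based CellTiter-Glo luminescence then measures viable cells.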

[8] = qHTS assay to identify small molecule agonists of the sonic hedgehog signaling (Shh) pathway - cell viability counter screen (AID 1259366); also: nearly all actives have a fitted effect of over 50% in size
Method in brief: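 Cells are plated at 2,000 per well and left 4hr at 37C, 5% CO2 before compound addition. After 23hr of treatment, CellTiter-Fluor reagent is added for 1hr at 37C and fluorescence is measured.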

[9] = qHTS assay to identify small molecule antagonists of the sonic hedgehog signaling (Shh) pathway - cell viability counter screen (AID 1259367); also: nearly all actives have a fitted effect of over 55% in size; also: potency is read from the fitted curve at half-maximal effect
Method in brief: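 Cytotoxicity was assessed in parallel with Shh reporter activity by measuring live-cell protease fluorescence (CellTiter-Fluor) in NIH/3T3 cells stably carrying Gli1-Luc, treated with compound under conditioned medium stimulation for 23 hr plus 1 hr reagent incubation.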

[10] = qHTS assay to identify small molecule agonists of the sonic hedgehog signaling (Shh) pathway (AID 1259368; calls by dose curve;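 also: NIH/3T3-derived 3T3Gli1-Luc cells carrying a stable Gli1-driven firefly luciferase reporter; series mostly up to about 92 µM; nearly all actives have a fitted effect of over 15% in size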)
Method in brief: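 Cells of a mouse NIH/3T3 clone stably expressing luciferase under the Gli1 transcriptional response element are exposed to test chemicals for 24 hr at 37 C. Pathway activation is detected as a rise in luminescence.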

[11] = molecular target: Estrogen receptor beta (Homo sapiens) (UniProt Q92731); test: qHTS assay to identify small molecule agonists of the estrogen receptor beta (ER-beta) signaling pathway (AID 1259377; active = well fitted activation curve with a large enough effect in the signal ratio in the repeat runs, not every such curve was filed as active; the % refers to the signal ratio; also: potency is read from the fitted curve at half-maximal effect)
Chain of Estrogen receptor beta (Homo sapiens) (Q92731 whole entry, looked up, the tested form may be a part): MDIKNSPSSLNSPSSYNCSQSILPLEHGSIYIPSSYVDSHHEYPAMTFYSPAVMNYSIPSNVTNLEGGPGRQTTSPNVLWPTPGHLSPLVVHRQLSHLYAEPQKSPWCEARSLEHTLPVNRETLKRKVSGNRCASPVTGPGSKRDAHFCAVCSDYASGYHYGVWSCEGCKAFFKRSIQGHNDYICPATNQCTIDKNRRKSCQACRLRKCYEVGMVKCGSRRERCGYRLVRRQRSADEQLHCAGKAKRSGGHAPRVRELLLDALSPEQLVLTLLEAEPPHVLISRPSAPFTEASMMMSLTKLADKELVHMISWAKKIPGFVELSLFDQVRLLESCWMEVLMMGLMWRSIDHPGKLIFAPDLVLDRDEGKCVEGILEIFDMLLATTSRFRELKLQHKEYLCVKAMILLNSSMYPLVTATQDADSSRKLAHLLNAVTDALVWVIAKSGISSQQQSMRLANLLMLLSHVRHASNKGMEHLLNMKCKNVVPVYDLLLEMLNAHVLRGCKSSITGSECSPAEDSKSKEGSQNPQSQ
Method in brief: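 Agonist mode cell assay in GripTite HEK293T cells expressing an ER-beta fusion that drives beta-lactamase from an Upstream Activator Sequence; 16 hr compound exposure at 37C, then 2 h LiveBLAzer B/G FRET substrate at room temperature, fluorescence read-out.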

[12] = molecular target: Estrogen receptor beta (Homo sapiens) (UniProt Q92731); test: qHTS assay to identify small molecule antagonists of the estrogen receptor beta (ER-beta) signaling pathway (AID 1259378; active = well fitted inhibition curve with a large enough effect in the signal ratio in the repeat runs, not every such curve was filed as active; the % refers to the signal ratio)
Method in brief: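 ER-beta-UAS-bla HEK293T (GripTite) cells in 2% charcoal-stripped FBS medium were preincubated 6 hr at 37C, dosed with compound, then stimulated with 1 nM E2 (final) for 16 hr; beta-lactamase reporter read by B/G FRET fluorescence after 2 hr substrate loading.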

[13] = qHTS assay to identify small molecule agonists of the androgen receptor (AR) signaling pathway in the presence of an antagonist - cell viability counter screen (AID 1259379);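 also: MDA-kb2 human breast cancer cells carrying an MMTV luciferase reporter; series mostly up to about 92 µM; nearly all actives have a fitted effect of over 25% in size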
Method in brief: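 Cytotoxicity is assessed by CellTiter-Fluor in MDA-kb2 cells carrying an MMTV-driven luciferase reporter. Cells receive 3.0uM nilutamide plus compounds at 15 concentrations and incubate 16 hr at 37C without CO2 before fluorescence reading.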

[14] = qHTS RealTime-Glo MT Cell Viability Assay in HEK293 cells - 24 hour (AID 1224886)
Method in brief: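 HEK293 cells were seeded at 600 cells/well together with NanoLuc luciferase and cell-permeant prosubstrate, preincubated 5 h at 37 C/5% CO2, then given compound in DMSO by pintool. Luminescence from viable-cell prosubstrate reduction was read repeatedly over 40 h.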

[15] = A CellTox Green Cytotoxicity Assay to monitor cytotoxicity in HEK293 cells - 16 hour (AID 1224888); also: nearly all actives have a fitted effect of over 35% in size
Method in brief: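 Cells (HEK293, 600/well) and dye reagent are dispensed together. After 5 h at 37 C, 23 nL compound is pinned in. Plates stay at 37 C for 40 h with fluorescence read at 0h, 8h, 16h, 24h, 32h and 40h.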

[16] = molecular target: Estrogen receptor (Homo sapiens) (UniProt P03372); test: qHTS assay to identify small molecule antagonists of the estrogen receptor alpha (ER-alpha) signaling pathway using the BG1 cell line in the presence of 0.1 nM 17-beta-estradiol (AID 1259244); also: nearly all actives have a fitted effect of over 50% in size
Chain of Estrogen receptor (Homo sapiens) (P03372 whole entry, looked up): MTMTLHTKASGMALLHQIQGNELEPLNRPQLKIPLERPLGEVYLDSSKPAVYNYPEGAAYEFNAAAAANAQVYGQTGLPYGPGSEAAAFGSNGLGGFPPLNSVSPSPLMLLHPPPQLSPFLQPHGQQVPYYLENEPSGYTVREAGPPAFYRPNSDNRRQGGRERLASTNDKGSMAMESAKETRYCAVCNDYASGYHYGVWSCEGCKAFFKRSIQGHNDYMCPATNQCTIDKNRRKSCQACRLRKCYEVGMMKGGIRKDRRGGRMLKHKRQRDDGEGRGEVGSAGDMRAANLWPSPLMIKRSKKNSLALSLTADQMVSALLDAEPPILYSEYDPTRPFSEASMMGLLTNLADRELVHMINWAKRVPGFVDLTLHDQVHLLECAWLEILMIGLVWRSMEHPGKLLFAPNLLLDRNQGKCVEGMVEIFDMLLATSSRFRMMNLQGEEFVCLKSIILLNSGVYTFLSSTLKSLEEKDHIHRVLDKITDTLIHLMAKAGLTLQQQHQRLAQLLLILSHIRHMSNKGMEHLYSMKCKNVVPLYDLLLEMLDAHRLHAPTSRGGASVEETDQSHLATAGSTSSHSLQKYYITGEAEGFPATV
Method in brief: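 Antagonist mode: compounds in DMSO are pinned onto VM7Luc4E2 reporter cells, 0.1 nM final 17beta-estradiol is added, and after 22 h at 37C luciferase luminescence is measured with ONE-Glo.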

[17] = qHTS assay to identify small molecule phospholipidosis (PLD) inducers (AID 1259344; active = well fitted curve in the direction sought with a large enough effect; an effect the other way counts as inactive or inconclusive)
Method in brief: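 Cells (HepG2, 900 per well) attach for 4 h, receive LipidTOX Red and compound together, incubate 24 h at 37 C, are fixed 30 min with paraformaldehyde/Hoechst, then imaged at one site per well.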

[18] = qHTS assay to identify small molecule antagonists of the sonic hedgehog signaling (Shh) pathway (AID 1259369; calls by dose curve; also: nearly all actives have a fitted effect of over 45% in size; also: potency is read from the fitted curve at half-maximal effect)
Method in brief: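 Cells are plated and held 4hr at 37 C, compounds (DMSO) are pinned in, conditioned medium is added to stimulate the pathway, and after 24hr luciferase reagent is added for 30min before luminescence is read.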

SMILES | Potency [1] | Potency [2] | Potency [3] | Potency [4] | outcome [5] | Potency [6] | outcome [7] | Potency [8] | Potency [9] | outcome [10] | Potency [11] | Potency [12] | Potency [13] | Potency [14] | outcome [15] | Potency [16] | outcome [17] | Potency [18]
CC(C)(C)[C@@H](O)[C@@H](Cc1ccc(Cl)cc1)n1cncn1 | inactive | inactive | inactive | inactive | inactive | inactive | inactive | inactive | inactive | inactive | inactive | inactive | inactive | – | – | – | – | –
Cc1cnc(C(=O)NCCc2ccc(S(=O)(=O)NC(=O)NC3CCCCC3)cc2)cn1 | inactive | inactive | inactive | inactive | inactive | inactive | inactive | – | inactive | inactive | – | inactive | – | inactive | inactive | inactive | inactive | inactive
CC(=O)c1ccccc1 | inactive | inactive | inactive | inactive | inactive | inactive | inactive | inactive | inactive | inactive | – | – | – | inactive | inactive | inactive | – | inactive
OCCOCCN1CCN(C2=Nc3ccccc3Sc3ccccc32)CC1 | inactive | inactive | inactive | inactive | inactive | inactive | inactive | – | inactive | inactive | inactive | inactive | inactive | inactive | inactive | – | inactive | inactive
CC(=O)Nc1ccccc1 | inactive | inactive | inactive | inactive | inactive | inactive | inactive | inactive | inactive | inactive | inactive | inactive | inactive | inactive | inactive | inactive | inactive | inactive
CC1=C(C)S(=O)(=O)CCS1(=O)=O | inactive | inactive | inactive | inactive | inactive | inactive | inactive | inactive | inactive | inactive | inactive | inactive | – | inactive | inactive | inactive | – | 21.3 µM (active) and 38.6 µM (active)
CN(C)CCC(c1ccc(Cl)cc1)c1ccccn1 (centres undefined) | inactive | inactive | inactive | inactive | inactive | inactive | inactive | – | 68.7 µM (active) | inactive | – | – | inactive | inactive | – | – | – | 24.4 µM (active) and 17.2 µM (active)
CC(C)CC(=O)CC(C)C | inactive | inactive | inactive | inactive | inactive | inactive | inactive | inactive | inactive | inactive | inactive | inactive | inactive | inactive | – | – | – | inactive
C#C[C@]1(O)CC[C@H]2[C@@H]3CCC4=CC(=O)CC[C@@H]4[C@H]3CC[C@@]21C | inactive | inactive | inactive | inactive | inactive | inactive | inactive | – | inactive | inactive | 1.37 µM (active) and 4.22 µM (active) | inactive | inactive | inactive | – | inactive | inactive | 21.7 µM (active) and 29.8 µM (active)
CN(C)CCC(c1ccccc1)c1ccccn1 (centres undefined) | inactive | inactive | inactive | inactive | inactive | inactive | inactive | inactive | inactive | inactive | inactive | inactive | inactive | inactive | inactive | – | inactive | inactive
CCCCCC1=CCCC1=O | inactive | inactive | inactive | inactive | inactive | inactive | inactive | inactive | inactive | inactive | inactive | inactive | inactive | inactive | – | inactive | – | inactive
CC(C)(N)CO | inactive | inactive | inactive | inactive | inactive | inactive | inactive | inactive | inactive | inactive | inactive | inactive | inactive | inactive | – | inactive | – | inactive
